Compound activity deposited in PubChem BioAssay by The Scripps Research Institute Molecular Screening Center.
DAX1 inh-1 = inhibitors of DAX1 repression of SF-1 activated StAR promoter; HEK293T StAR-luciferase reporter, SF-1/DAX-1 repression relief; inhibition, % at 6.8 µM; 370,000 compounds, 1.1% hits; AID 652010;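 active = inhibition above the mean over all tested compounds plus 3 SD, cut at about 3.6% in these data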;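 note: higher inhibition means more luminescence from relief of DAX-1 repression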
ssDAF12 agonist = S. stercoralis DAF-12 activation, primary screen. HEK293 ssDAF-12/GRIP1 lit1-tk-luc reporter, luminescence; % of 3 µM dafachronic acid response. activation, % at 6.8 µM. 370,000 compounds, 1% hits. AID 652126;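 active = activation above the mean over all tested compounds plus 3 SD, cut at about 0.9% in these data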
hgDAF12 agonist = activates the H. glycines DAF-12 receptor ligand-binding domain. HEK293 GAL4-hgDAF12 UAS-luciferase reporter, agonist luminescence; normalized to butyrate control. activation, % at 6.8 µM. 370,000 compounds, 1.8% hits;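 active = activation above a cutoff set at the mean of all screened compounds plus 3 SD, cut at about 10% in these data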
hcDAF-12 act = H. contortus DAF-12 activation, primary screen; HEK293 hcDAF-12 lit1-tk-luc reporter, luminescence; 0% DMSO, 100% Δ7-dafachronic acid; activation, % at 6.8 µM; AID 652067; 370,000 compounds, 1.4% hits;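 active = activation above the mean of all tested compounds plus 3 SD, cut at about 5.5% in these data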
DAX1 inh-2 = inhibits human nuclear receptor DAX1 | P51843 | HEK293 Gal4-DAX1 luciferase reporter, luminescence | inhibition, % at 6.75 µM | 340,000 compounds, 0.99% hits;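 active = inhibition above the mean over all tested compounds plus 3 SD, cut at about 4.2% in these data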;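 note: inhibition shows as a rise in luminescence from relieved DAX1 repression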
Target sequence (P51843 207-470 limits assumed): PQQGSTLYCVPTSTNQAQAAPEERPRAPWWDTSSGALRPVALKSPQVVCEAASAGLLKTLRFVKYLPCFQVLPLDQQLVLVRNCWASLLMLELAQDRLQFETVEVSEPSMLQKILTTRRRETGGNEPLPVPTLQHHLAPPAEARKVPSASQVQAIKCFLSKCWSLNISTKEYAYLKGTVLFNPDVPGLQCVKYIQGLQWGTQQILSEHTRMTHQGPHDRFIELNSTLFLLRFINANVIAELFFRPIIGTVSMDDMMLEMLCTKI
LXR ag = LXR-beta agonism as hcDAF-12 counter-screen; shares compounds with hcDAF-12 act; HEK293 Gal4-LXR tk-luc reporter, luminescence, 24 h; normalized: DMSO 0%, positive control 100%; activation, % at 6.8 µM; 3,400 tested, under 10 active;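 active = mean percent activation of the reporter above a cutoff set as the average over tested compounds plus their standard deviation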
hcDAF12 ag = hcDAF-12 agonism, confirmation assay; shares compounds with hcDAF-12 act; HEK293 hcDAF-12 lit1-tk-luc reporter, luminescence; % of Δ7-dafachronic acid response; activation, % at 6.8 µM; 3,400 compounds, 61% hits;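 active = mean activation across triplicate tests above the threshold derived from the earlier primary screen, cut at about 5.5% in these data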
Hits are given with their value; . = inactive; / = no result shown. Sampled rows, rich in hits. Any-hit rate of the full collection: about 4.1%.

SMILES | DAX1 inh-1 | ssDAF12 agonist | hgDAF12 agonist | hcDAF-12 act | DAX1 inh-2 | LXR ag | hcDAF12 ag
COc1ccccc1NC(=O)NC(=O)c1ccccc1 | . | . | . | 11.0 | . | . | 12.7
S=c1[nH]nc(-c2n[nH]c3c2CCC3)n1N=Cc1ccc(OCc2ccccc2)cc1 | . | . | . | . | / | / | /
Cn1c(O)c(N=NC(=O)Cn2ccc(C(F)(F)F)n2)c2ccccc21 | . | . | . | 9.1 | . | . | .
CCCCON1C(=O)c2cccc3cccc(c23)C1=O | . | . | . | 9.6 | . | . | 7.4
CCOC(=O)c1cnc(Nc2nc3ccccc3o2)nc1C | 4.2 | . | 10.9 | 6.8 | . | . | .
CCc1ccc(NS(=O)(=O)c2ccc3[nH]cc(C(=O)N4CCc5ccccc54)c(=O)c3c2)cc1 | . | 1.2 | . | 7.3 | . | . | 5.7
Oc1cccc(-c2nnc(-c3cccc(O)c3)nn2)c1 | 4.1 | 2.3 | . | 11.9 | . | . | 16.8
CC1=NN(c2ccccc2)C(=O)C1=Cc1ccccc1 | . | . | . | . | . | / | /
Cc1ccccc1NC(=O)NC(N)=O | . | . | . | . | . | / | /
O=C(NCc1ccccn1)c1ccc(CNS(=O)(=O)c2cccc(Cl)c2)cc1 | . | . | . | . | . | / | /
Cc1cc(C)c(NC(=S)NC(=O)c2ccc(-c3ccccc3)cc2)c(C)c1 | . | . | . | . | . | / | /
CCOC(=O)[C@]12CCCC=C1N(Cc1cccc3ccccc13)C(=O)[C@H](CC(=O)N1CCOCC1)C2 | . | . | . | . | / | / | /
N=c1oc2ccccc2cc1-c1nc(-c2ccccc2)cs1 | . | 1.1 | . | 10.6 | . | . | .
Cc1cc(N)n2ncc(-c3ccc(F)cc3)c2n1 | . | . | . | . | . | / | /
CCCC(=O)Nc1ccc2c(c1)c1ccccc1n2CC | . | . | . | . | . | / | /
Cc1cccc(OCc2n[nH]c(=S)n2-c2ccccc2)c1 | . | . | . | . | . | / | /
COC(=O)[C@@]12C[C@@H](CC(=O)NCC34CC5CC(CC(C5)C3)C4)C(=O)N(Cc3ccco3)C1=CCC(C)(C)C2 | . | . | . | . | / | / | /
Cn1cc(/C=N\NC(=O)c2cccs2)c2ccccc21 | . | . | 13.0 | 6.8 | 6.1 | . | .
COc1cc(/C=N/N=C(/N)c2nonc2N)cc(Br)c1OCc1cccc(C)c1 | . | . | . | . | . | / | /
CC1CCC(NC(=O)C2CC(=O)N(c3ccc4c(c3)OCCO4)C2)CC1 (configuration not stated) | . | . | . | . | . | / | /
Cc1ccc(NC(=O)n2ncc3c(C)cccc32)cc1F | . | 1.1 | . | 11 | . | . | 9.0
Cc1cccc(OCC(=O)Oc2ccc(Cl)cc2)c1 | . | . | . | . | . | / | /
Cc1ccc(-c2nc(-c3ccccc3)no2)cc1 | 3.9 | . | 13 | 6.8 | . | . | 8.5
Cc1cc(C(=O)CN2C(=O)NC3(CCCCC3)C2=O)c(C)n1Cc1ccc2c(c1)OCO2 | . | . | . | . | . | / | /
CCOC(=O)N1CCN(C(=O)C[C@H]2C[C@@]3(C(=O)OC)C(=C[C@H](C4CCCC4)O[C@@H]3C)N(Cc3ccco3)C2=O)CC1 | . | . | . | . | / | / | /
SMILES | DAX1 inh-1 | ssDAF12 agonist | hgDAF12 agonist | hcDAF-12 act | DAX1 inh-2 | LXR ag | hcDAF12 ag
CC(NC(=O)NNC(N)=S)(C(F)(F)F)C(F)(F)F | . | . | . | . | . | / | /
CCOC(=O)c1ccc(-c2ccc(/C=N/NC(=O)Cc3nnc(N)s3)o2)cc1 | 3.7 | . | . | 8.8 | . | . | .
O=C1C(C=Nc2ccccc2)=C(O)c2ccccc21 | 4.5 | 1.8 | 12.5 | 15.7 | . | . | 10.9
Cn1c(=N)n(CC(=O)c2ccc(Br)cc2)c2ccccc21 | . | 4.4 | 17 | 23 | 4.9 | . | 29
CC1(C(=O)NS(=O)(=O)c2ccccc2)CCN1C(=O)CCc1ccccc1 (configuration not stated) | . | . | . | . | / | / | /
O=C(Nc1ccc(N2CCCCC2)cc1)c1ccc([N+](=O)[O-])o1 | . | . | . | 7.2 | . | . | .
CC1=N/C(=C/c2cc(Br)cc(Br)c2O)C(=O)O1 | . | . | . | . | . | / | /
Cc1ccnc(NC(=O)Nc2cccc(F)c2)c1 | 3.7 | 1.5 | 17.0 | 16.4 | . | . | 14.6
